This is a sample that favours compounds with a hit; in the whole collection about 1.2% have one here.
Platelet DG rel = inhibitors of platelet dense granule secretion, primary screen, cell-based, MLPCN, human platelets. 300,000 tested, 0.22% active. inhibition, %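 (compounds screened at 7.5 µM in platelet-rich plasma)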. AID 1663, 2009. human platelet-rich plasma, SFLLRN dense granule ATP release, luminescence;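 active means mean replicate score, as percent of positive control, at or above 50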
Yeast superoxide = reduction of superoxide in aged yeast, primary screen, HTS; S. cerevisiae aged cells, superoxide DHE fluorescence; stronger effect = lower value; superoxide response (% of plate mean), % at 10 µM; 330,000 tested, 0.18% active;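 active means superoxide response under a set limit, about three screen SD below normal, cut at about 65% in these data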;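 further: yeast aged for seven days with compound at 30 °C before DHE staining; 100% = average MFI of all compound-treated wells on the plate with controls excluded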
VLA-4 inh = inhibition in human VLA-4 binding assay, primary screen, VLA-4 allosteric modulator project, MLPCN library, flow cytometry, VLA-4 expressing cells | ligand binding flow cytometry | 330,000 tested, 0.2% active | Integrin alpha-4 (Homo sapiens), P13612 | inhibition, % (about 7 µM as worked out from the volumes in the protocol) | AID 2557, 2010; in the data active means inhibition above about 50%
SKN-1 inh = suppressors of acrylamide-induced Pgst-4::GFP reporter in worms, primary screen, SKN-1 inhibitor project, whole organism, uHTS, GFP/RFP fluorescence ratio, strain VP596; 360,000 tested, 0.49% active; inhibition, % at 21.8 µM; C. elegans VP596 Pgst-4::GFP/RFP ratio, 24 h;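 active means interference check ratio from 0.5 to 1.5 plus GFP to RFP signal ratio inhibition reaching or exceeding a fixed threshold, cut at about 30% in these data, passing the limit was not always enough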
ABCB6 inh 2 = ABCB6 transporter inhibitors, primary screen, K562-ABCB6 cells, flow cytometry, MLPCN library | 360,000 tested, 0.19% active | ATP-binding cassette sub-family B member 6 (Homo sapiens), Q9NP58 | fluorescence ratio to DMSO, % at 10 µM | K562-ABCB6 porphyrin accumulation, 1 h; stronger effect = lower value;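 active means fluorescence ratio to DMSO below 75%, the collection mean minus 3 SD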;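 further: signal is porphyrin accumulated inside mitochondria; 100% equals median channel fluorescence of DMSO control wells; lower ratio means ABCB6 inhibition with less porphyrin fluorescence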
Target sequence (Q9NP58 whole entry, looked up): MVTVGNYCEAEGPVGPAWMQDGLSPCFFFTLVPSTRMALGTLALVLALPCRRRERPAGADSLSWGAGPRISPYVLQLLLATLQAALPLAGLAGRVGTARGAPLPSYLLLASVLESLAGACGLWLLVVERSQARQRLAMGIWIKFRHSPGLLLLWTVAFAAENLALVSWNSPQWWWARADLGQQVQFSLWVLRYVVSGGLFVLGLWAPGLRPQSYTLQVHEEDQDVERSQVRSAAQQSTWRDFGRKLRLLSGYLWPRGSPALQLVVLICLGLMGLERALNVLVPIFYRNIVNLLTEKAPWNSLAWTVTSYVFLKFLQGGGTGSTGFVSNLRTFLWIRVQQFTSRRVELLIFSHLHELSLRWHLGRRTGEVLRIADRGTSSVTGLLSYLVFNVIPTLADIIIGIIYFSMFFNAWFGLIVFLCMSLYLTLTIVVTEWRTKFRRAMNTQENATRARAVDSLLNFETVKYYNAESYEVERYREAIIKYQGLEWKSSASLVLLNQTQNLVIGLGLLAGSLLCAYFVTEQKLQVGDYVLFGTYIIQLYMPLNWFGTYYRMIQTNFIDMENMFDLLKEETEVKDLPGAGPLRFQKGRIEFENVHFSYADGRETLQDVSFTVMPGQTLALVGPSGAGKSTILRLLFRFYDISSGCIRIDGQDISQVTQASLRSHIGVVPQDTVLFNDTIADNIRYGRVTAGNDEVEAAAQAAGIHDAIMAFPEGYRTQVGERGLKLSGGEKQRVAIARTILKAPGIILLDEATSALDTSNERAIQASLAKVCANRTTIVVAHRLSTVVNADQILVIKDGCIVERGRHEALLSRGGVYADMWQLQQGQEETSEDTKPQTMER
CR mimetic CP = superoxide lowering in aged yeast cells, confirmation, cherry picked compounds. 850 tested, 1% active. superoxide response (% of plate), % at 10 µM. shares compounds with Yeast superoxide. S. cerevisiae aging, superoxide DHE fluorescence; stronger effect = lower value;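 active means superoxide signal below 65% of the plate average of sample wells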;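 further: cells aged with compound for 7 days at 30 degrees C before staining; 100% equals mean DHE fluorescence of all compound wells on the plate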
DHE counter = DHE quenching or ROS scavenging interference in aged yeast, artefact control for yeast caloric restriction mimetic project, S. cerevisiae BY4741, flow cytometry; AID 435000, 2010; shares compounds with Yeast superoxide; DHE fluorescence; stronger effect = lower value; 850 tested, under 10 active; fluorescence response, % at 10 µM;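 active means fluorescence response below 15%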;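 further: percent of the mean fluorescence averaged over all compound wells on the plate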
Active calls of the source: *.

For Clc1cccc(Cl)c1Cn1cc(Br)cn1 the results were Platelet DG rel -9, Yeast superoxide 108, VLA-4 inh -3, SKN-1 inh -30 and ABCB6 inh 2 92.
`COc1ccc(Cn2cc(CN3CC(N(C)C)CS3(=O)=O)nn2)cc1` (stereo unspecified) gave SKN-1 inh 9 and ABCB6 inh 2 95.
`CSCc1cc(C(=O)NC2CC2)c(N)s1` gave SKN-1 inh 11.
Cc1cc(C)nc(CCNC(=O)C2CCC(=O)N(Cc3ccccc3F)C2)n1 (stereo unspecified) was read as Platelet DG rel 8, Yeast superoxide 65*, VLA-4 inh -96, SKN-1 inh -2, ABCB6 inh 2 110, CR mimetic CP 95 and DHE counter 95.
For O=C(Nc1ccccn1)C(=O)Nc1ccccn1 the results were Platelet DG rel 27, Yeast superoxide 95, VLA-4 inh -1, SKN-1 inh 3 and ABCB6 inh 2 95.
CCc1nc2ccc(C(=O)NCc3ccc(OC)cc3)cn2c1N(C)C(=O)Cc1ccccc1 was read as SKN-1 inh 2 and ABCB6 inh 2 99.
Screening CC1(C(=O)Nc2ccc3[nH]ncc3c2)CCN1C(=O)Cc1ccc(-c2ccccc2)cc1 (stereo unspecified) returned SKN-1 inh 16 and ABCB6 inh 2 94.
CC(=O)COc1nc2c(c(-c3ccco3)c1C#N)CCc1ccccc1-2 was read as Platelet DG rel -2, Yeast superoxide 65*, VLA-4 inh -1, CR mimetic CP 95 and DHE counter 105.
Screening COc1ccc(/C=C2\SC(=S)N(CCCC(=O)Nc3ccc(C(=O)O)cc3)C2=O)cc1OC returned Platelet DG rel -1, Yeast superoxide 63*, VLA-4 inh 3, SKN-1 inh 7, ABCB6 inh 2 101, CR mimetic CP 93 and DHE counter 97.
Screening COc1ccc(NC(=O)CCc2nnc3ccc(N4CCC(C)CC4)nn23)cc1 returned Platelet DG rel 12, Yeast superoxide 95, VLA-4 inh -7, SKN-1 inh -4 and ABCB6 inh 2 98.
CCN(CC)Cc1c(NC(=O)c2ccccc2)sc(C)c1C was read as Platelet DG rel -3, Yeast superoxide 89, VLA-4 inh 1, SKN-1 inh 9 and ABCB6 inh 2 97.
CC1(C(=O)Nc2cccc(OC(F)(F)F)c2)Cc2c(-c3cccc(C(F)(F)F)c3)ccnc2O1 (stereo unspecified) was read as SKN-1 inh 2 and ABCB6 inh 2 97.
For O=C(O)c1ccc(S(=O)(=O)NCc2cccnc2)cc1 the results were Platelet DG rel 0, Yeast superoxide 77, VLA-4 inh 13, SKN-1 inh -12 and ABCB6 inh 2 100.
Screening O=C(Nc1ccc(F)cc1)c1cccnc1N1CCCCC1 returned Platelet DG rel -4, Yeast superoxide 102, VLA-4 inh 19, SKN-1 inh 15 and ABCB6 inh 2 103.
For O=C(O)C1CCCN1S(=O)(=O)c1ccccc1 (stereo unspecified) the results were Platelet DG rel -11, Yeast superoxide 97, VLA-4 inh -1, SKN-1 inh -2 and ABCB6 inh 2 100.
`Cc1cc(Oc2ccc(=O)n(C)n2)nc(SCCOc2ccccc2)n1` gave Platelet DG rel 2, Yeast superoxide 15*, VLA-4 inh 2, SKN-1 inh -5, ABCB6 inh 2 97, CR mimetic CP 107 and DHE counter 93.
`Cc1nnc(NC(=O)c2ccc(S(=O)(=O)N3CCCCC3C)cc2)o1` (stereo unspecified) gave Platelet DG rel -5, Yeast superoxide 93, VLA-4 inh -7, SKN-1 inh 8 and ABCB6 inh 2 102.
For COc1cccc(CNC(C)C(=O)Nc2ccc3c(c2)OCCO3)c1 (stereo unspecified) the results were Platelet DG rel -21, Yeast superoxide 87, VLA-4 inh -16, SKN-1 inh -8 and ABCB6 inh 2 95.
Screening CCS(=O)(=O)N1CCc2nc(-c3ccccc3)sc2C1 returned Platelet DG rel 6, Yeast superoxide 46*, VLA-4 inh 6, SKN-1 inh -9, ABCB6 inh 2 109, CR mimetic CP 99 and DHE counter 93.
CCOC(=O)C1CCN(S(=O)(=O)c2ccc(CC)cc2)CC1 was read as Platelet DG rel -9, Yeast superoxide 90, VLA-4 inh -6, SKN-1 inh 0 and ABCB6 inh 2 95.
Screening O=C(NCc1ccccc1)C(C1CC1)n1c(-c2cccs2)nc2ccccc21 (stereo unspecified) returned SKN-1 inh 7.
For Cc1c(Cc2ccccc2)c(NCCN(C)C)n2c(nc3ccccc32)c1C#N the results were Platelet DG rel 14, Yeast superoxide 59*, VLA-4 inh 0, SKN-1 inh -8, ABCB6 inh 2 108, CR mimetic CP 82 and DHE counter 119.
For OCCCn1c(CCNc2nc(-c3ccc(Cl)cc3)cs2)nc2cc(C(F)(F)F)ccc21 the results were Platelet DG rel 3, Yeast superoxide 98, VLA-4 inh -2, SKN-1 inh 12 and ABCB6 inh 2 99.
Screening CC1=C(C(=O)OC(C)C)C(c2ccc(Cl)cc2)n2c(sc(=Cc3ccc(OCC(=O)O)cc3)c2=O)=N1 (stereo unspecified) returned SKN-1 inh 5 and ABCB6 inh 2 99.
Screening CCOc1ccccc1NC(=O)Cn1c(=O)oc2ccccc21 returned Platelet DG rel 3, Yeast superoxide 98, VLA-4 inh 0, SKN-1 inh 9 and ABCB6 inh 2 86.
Screening O=C(CCCOc1ccccc1)Nc1ccc(Cl)cn1 returned Platelet DG rel -2, Yeast superoxide 58*, VLA-4 inh 2, SKN-1 inh -1, ABCB6 inh 2 140, CR mimetic CP 96 and DHE counter 89.
`CCOC(=O)C1CCN(S(=O)(=O)c2ccc(Cl)cc2)CC1` gave Platelet DG rel -1, Yeast superoxide 86, VLA-4 inh 7, SKN-1 inh 0 and ABCB6 inh 2 98.
